About 83,000 compounds went through this panel and 20% of them were active in at least one assay; those are over-represented in the sample as a whole.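 A percent growth of 40 corresponds to 60% growth inhibition; 0 means no net growth; -100 means all cells died. Active threshold: below 10.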 Activity calls are given as the source filed them.
Columns and labels:
Assay in all cases: NCI-60 one-dose screen, 48 h (100 = growth as untreated, 0 = no growth, -100 = all killed)
Conditions in all cases: 10 µM unless noted
[1] = system: HCT-15 colon
[2] = system: HT29 colon
[3] = system: SNB-75 CNS
[4] = system: SNB-19 CNS
[5] = system: U251 CNS
[6] = system: PC-3 prostate
[7] = system: SK-MEL-5 melanoma
[8] = system: UACC-62 melanoma
[9] = system: SK-MEL-28 melanoma
[10] = system: SK-MEL-2 melanoma
[11] = system: EKVX NSCLC
[12] = system: SN12C renal
[13] = system: UO-31 renal
[14] = system: TK-10 renal
[15] = system: CAKI-1 renal
[16] = system: CCRF-CEM leukemia
[17] = system: MOLT-4 leukemia
[18] = system: ACHN renal
[19] = system: A498 renal

Measured: growth

COCCNC1=C(Cl)C(=O)c2ccccc2C1=O
inactive: [1] 90.3% | [2] 101% | [3] 74.5% | [4] 102% | [5] 91.3% | [6] 117% | [8] 90.9% | [9] 109% | [10] 103% | [11] 108% | [12] 95.2% | [13] 115% | [14] 138% | [15] 116% | [16] 99.7% | [17] 108%
active: [7] -6.75%

Cn1cc(-c2nc(-c3cn(C)c4ncccc34)cs2)c2ccccc21
active: [2] 9.24%
inactive: [1] 20.4% | [3] 20.9% | [4] 51.4% | [5] 31.8% | [6] 53.6% | [7] 21.9% | [8] 33.2% | [9] 46.5% | [10] 28.6% | [11] 62.6% | [12] 52.8% | [13] 62.4% | [14] 50.5% | [18] 49.6% | [15] 28.3% | [16] 47.1% | [17] 31.7%

Nc1c(Cl)cc(N=Nc2ccccc2)cc1Cl
inactive: [1] 93% | [2] 100% | [3] 74% | [4] 100% | [5] 94.5% | [6] 96.2% | [7] 94.3% | [8] 57.5% | [9] 106% | [10] 61.3% | [11] 69% | [12] 95.4% | [13] 62.2% | [14] 12.8% | [18] 97.4% | [15] 89.9% | [19] 73.6% | [17] 90.3%

Cc1c(C)c2c(c(C)c1NC(=O)CCCCCCC(=O)O)CCC(C)(CCCC(C)CCCC(C)CCCC(C)C)O2 (configuration not stated)
inactive: [1] 55% | [2] 39.8% | [3] 93.9% | [4] 101% | [5] 68.9% | [6] 69.7% | [7] 81% | [8] 89.1% | [9] 96.1% | [10] 43.2% | [11] 86.3% | [12] 77.5% | [13] 75.7% | [14] 87.6% | [15] 100% | [16] 71.3% | [17] 76.7%

Cc1csc(-c2ccc3c(c2)COC3(CCCN(C)C)c2ccc(F)cc2)c1 (configuration not stated)
active: [2] -39.6% | [5] -45.1% | [8] -73.6% | [17] -17.4%
inactive: [1] 14.4% | [3] 32% | [4] 74.8% | [6] 28% | [7] 73.6% | [9] 37.5% | [10] 25.8% | [11] 72.2% | [12] 62.7% | [13] 44.7% | [14] 55% | [18] 63.6% | [15] 27.7% | [19] 86.2%

Cc1ccc(Cc2cnc(NC(=O)/C=C/c3cccc(C)c3)s2)cc1
active: [1] 7.04% | [2] 0.0384% | [3] -23.6% | [5] 9.32% | [19] -5.43%
inactive: [4] 13.4% | [6] 30.3% | [7] 12.6% | [8] 16.3% | [9] 50.3% | [10] 51.6% | [11] 29.4% | [12] 31.4% | [13] 33.7% | [14] 28.3% | [18] 12.1% | [15] 12.5% | [17] 16.7%

Cn1cc(-c2csc(-c3c[nH]c4ccccc34)n2)c2cccnc21
inactive: [1] 25.6% | [2] 10.2% | [4] 47.2% | [5] 27.2% | [6] 22.1% | [7] 11.1% | [8] 44.7% | [9] 53.9% | [10] 38.2% | [11] 42.5% | [12] 46.5% | [13] 57.2% | [14] 48% | [15] 15.7% | [19] 13.5% | [16] 20.4% | [17] 44.4%
active: [3] -5.48%

O=C1c2cccc3cccc(c23)C(=O)N1CC#Cc1ccc2c3c(cccc13)C(=O)N(CCO)C2=O
inactive: [1] 82.1% | [2] 96.5% | [3] 69.9% | [4] 96.3% | [5] 93.1% | [6] 84.8% | [7] 90.8% | [8] 93.1% | [9] 112% | [10] 102% | [11] 76.3% | [12] 90.7% | [13] 57.3% | [18] 87.1% | [15] 56.8% | [19] 105% | [16] 80.6% | [17] 62.3%

C=C(C)[C@@H]1CC[C@]2(C=O)CC[C@]3(C)[C@H](CC[C@@H]4[C@@]5(C)C/C(=C/c6cccnc6)C(=O)C(C)(C)[C@@H]5CC[C@]43C)[C@@H]12
inactive: [1] 57.6% | [2] 72% | [3] 101% | [4] 84.4% | [5] 73.4% | [6] 41.8% | [7] 74.4% | [8] 61.5% | [9] 93.3% | [10] 88.5% | [11] 88.5% | [12] 77.1% | [14] 134% | [18] 61.6% | [15] 50.1% | [19] 98.3% | [17] 49.9%

COc1cc2nc(Cl)nc(Nc3cccc(C(=O)/C=C/c4ccc(Cl)cc4)c3)c2cc1OC
inactive: [2] 19.6% | [3] 81.3% | [4] 54.6% | [5] 50.7% | [6] 56% | [7] 83.9% | [8] 62.8% | [9] 74.2% | [10] 96.4% | [11] 71.7% | [12] 70.5% | [14] 149% | [18] 56% | [15] 51.9% | [19] 77.3% | [16] 19.4% | [17] 33.5%
active: [1] 2.93%

Cc1cc2nc3c4cc(Cl)ccc4n(CCN(C)C)c3nc2cc1C
inactive: [3] 26.3% | [4] 15.4% | [5] 12.3% | [6] 27.2% | [7] 41% | [10] 43.6% | [11] 20.4% | [14] 19.4% | [19] 73.9% | [16] 24.6%
active: [1] -25.1% | [2] 1% | [8] -70.7% | [9] -59.3% | [13] -45% | [18] -10% | [15] -7.17% | [17] 2.26%

O=C1/C(=C\C(Cl)=C/c2ccc([N+](=O)[O-])cc2)SC(=S)N1CCc1ccc(O)cc1
active: [1] -49.9% | [2] -15.3% | [3] -27.7% | [4] -59.7% | [5] -88% | [6] -14.8% | [7] -78.9% | [8] -30.8% | [9] -61.2% | [10] 0.0993% | [11] -43% | [13] -91.4% | [14] -32.7% | [18] -89.4% | [15] -70.5% | [19] -27.5% | [16] 8.16% | [17] 7.65%

O=c1[nH]c(=S)[nH]c2nc[nH]c12
inactive: [1] 99.5% | [2] 103% | [3] 84.6% | [4] 107% | [5] 105% | [6] 96.9% | [7] 110% | [8] 97.6% | [9] 110% | [10] 117% | [11] 97.2% | [13] 62.7% | [14] 113% | [18] 104% | [15] 108% | [19] 93.4% | [16] 106% | [17] 97.8%

N#Cc1c(-c2ccco2)nc2c(c(-c3ccccc3)nn2-c2ccccc2)c1-c1ccc(O)cc1
active: [17] 9.84%
inactive: [1] 38.4% | [2] 30.2% | [3] 71.1% | [4] 95.9% | [5] 61.6% | [6] 23.8% | [7] 87.1% | [8] 89.2% | [9] 74.7% | [10] 70.4% | [11] 56.4% | [12] 82.4% | [14] 89.2% | [18] 72.4% | [15] 58.9% | [19] 90.9% | [16] 41.5%

COc1ccc2c(c1)c(-c1nc(-c3c[nH]c4ncccc34)cs1)cn2C
inactive: [1] 51.6% | [2] 55.6% | [3] 76.1% | [4] 92.7% | [5] 75.3% | [6] 61.1% | [7] 79.4% | [8] 67.6% | [9] 87.9% | [10] 60.9% | [11] 29.3% | [12] 74.5% | [18] 53.2% | [15] 55.1% | [19] 60.1% | [16] 51.7% | [17] 54.5%

C#CCn1c(C)cc(C)c(C#N)c1=O
inactive: [1] 105% | [2] 120% | [3] 103% | [4] 95.4% | [5] 100% | [6] 104% | [7] 104% | [8] 99% | [9] 109% | [10] 108% | [11] 99.6% | [12] 100% | [13] 85.6% | [18] 106% | [15] 95.2% | [19] 104% | [16] 99.2% | [17] 111%

C=C(C)[C@@H]1CC[C@]2(C(=O)N3CCN(CC)CC3)CC[C@]3(C)[C@H](CC[C@@H]4[C@@](C)(CCC(=O)N5CCN(CC)CC5)[C@H](C(=C)C)CC[C@]43C)[C@@H]12
active: [1] 9.11% | [18] -49.8% | [15] -15.3%
inactive: [2] 17.3% | [3] 69.2% | [4] 85.1% | [5] 40.6% | [6] 32.5% | [7] 45.5% | [8] 50.9% | [9] 55.8% | [10] 90.2% | [11] 52.5% | [13] 28.2% | [14] 49.6% | [19] 92.6% | [16] 49.4% | [17] 34%

Source: PubChem BioAssay (NCI)
